# Data from PubChem BioAssay (NCATS).
# Where “and” joins values, the source holds several entries; their conditions need not be identical. Identical values can stand only once. A number with no mark means an inactive call. Records with an inconclusive call do not appear. Calls of active or inactive are those of the source. Unless noted, the call rests on the fitted dose curve; in most records, active means well fitted curve in the direction sought with a large enough effect; inconclusive means small, poorly fitted or top-dose-only effect, or another doubt; inactive means no such curve, though single readings can be large; an effect the other way counts as inactive or inconclusive.
# What was measured:
# [1] = Cell Viability - BJ (AID 421; calls by dose curve;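 further: potency means the concentration at half of the fitted maximal effect; cells exposed to compound for 40 hours at 37 °C before readout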); conditions: BJ fibroblast viability, qHTS
# Outline: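 Cytotoxicity as drop in intracellular ATP (CellTiter-Glo, 20 min RT) after 40 hr compound exposure of BJ fibroblasts at 37 °C. Titrations scaled between DMSO and 100 uM tamoxifen, Hill-fitted for AC50.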
# [2] = Cell Viability - Hek293 (AID 427;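 active means compounds whose dose-response curve shows a full or clear partial loss of cell viability, called from curve shape rather than a numeric limit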;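 further: potency means the concentration at half of the fitted maximal effect; cells exposed to compound for 40 hours at 37 °C before reading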); conditions: qHTS
# Outline: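 Luminescent ATP content (CellTiter-Glo, 20 min at room temperature) was measured after a 40 hr, 37 °C compound exposure of HEK293 cells. AC50 values came from Hill-equation fits of qHTS concentration-response data normalized to DMSO and 100 uM tamoxifen.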
# [3] = Cell Viability - MRC5 (AID 434; calls by dose curve;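 further: potency means the concentration at half of the fitted maximal effect; potency reflects cytotoxicity seen as loss of intracellular ATP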); conditions: MRC5 lung fibroblast viability, qHTS
# Outline: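 MRC5 normal human lung fibroblasts (1500/well) were treated with compounds for 40 hr at 37 °C in complete medium, and viable cells were measured as intracellular ATP by CellTiter-Glo luminescence. AC50 came from Hill fits, normalized to DMSO and 100 uM tamoxifen.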
# [4] = Cell Viability - N2a (AID 540); conditions: N2a mouse neuroblastoma cell viability; activity change, negative = cytotoxicity: at 92.2 µM (top of the series); further: nearly all actives have a fitted effect of over 45% in size; further: potency means the concentration at half of the fitted maximal effect;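 on activity change, negative = cytotoxicity: plate controls were DMSO alone for no effect and tamoxifen control for full effect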
# Outline: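 Luminescent ATP signal (CellTiter-Glo, 20 min at room temperature) served as the viability read-out after N2a cells were treated with compounds for 40 hours at 37 °C. Concentration-response data were fitted to the Hill equation for AC50.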
# [5] = Cell Viability - SH-SY5Y (AID 544); conditions: SH-SY5Y neuroblastoma cell viability; viability change, negative = cytotoxic: at 92.2 µM (top of the series); further: nearly all actives have a fitted effect of over 55% in size; further: potency means the concentration at half of the fitted maximal effect
# Outline: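 Luminescent ATP read-out (CellTiter-Glo) measures loss of viable SH-SY5Y neuroblastoma cells after 40 hr compound exposure at 37 °C. AC50 values derive from standard Hill modelling of qHTS concentration-response data.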
# [6] = Cell Viability - Renal Proximal Tubule (AID 545); conditions: renal proximal tubule cells viability; activity change, negative = cytotoxicity: at 91.7 µM (top of the series) unless noted; further: nearly all actives have a fitted effect of over 40% in size; further: potency means the concentration at half of the fitted maximal effect
# Outline: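 Rat renal proximal tubule primary cells, 1000/well, exposed to compounds for 40 hr at 37 °C in complete medium; cellular ATP read by CellTiter-Glo luminescence. AC50 from concentration-response fitted with standard Hill equation.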
# [7] = Cell Viability - Mesenchymal (AID 546); conditions: mesenchymal cells viability, qHTS; activity change, negative = cytotoxicity: at 91.7 µM (top of the series);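 further: cells exposed to compound for 40 hours before reading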; further: potency means the concentration at half of the fitted maximal effect
# Outline: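 Normal human renal glomerulus-derived kidney mesenchymal cells, 1000 per well in complete medium, were treated with compounds for 40 hr at 37 °C. Viability was read as intracellular ATP by CellTiter-Glo luminescence; AC50 values came from Hill-equation fits of qHTS concentration-response data.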
# [8] = Cellular Toxicity (caspase-3) HepG2 (AID 654); conditions: HepG2 caspase-3 activation, luminescence, 0% = DMSO only, 100% = tamoxifen; series mostly up to 92.2 µM;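 further: cells exposed to compound for 16 hours before reading; 0% = DMSO alone and 100% = caspase signal from 100 µM tamoxifen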
# Outline: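 Cells plated 5 hr at 37 °C, compound added, incubated 16 hr at 37 °C. Caspase-Glo 3/7 reagent followed, 20 min at room temperature, then luminescence read. Activation scored as signal increase; AC50 from Hill fit.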
# [9] = Cellular Toxicity (caspase-3) Renal Proximal Tubule (AID 667); conditions: renal proximal tubule cells; at 91.7 µM (top of the series) unless noted;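 further: cells exposed to compound for 16 hours at 37 °C before detection; 0% = DMSO basal and 100% = 10 µM staurosporine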
# Outline: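 Freshly isolated primary rat kidney proximal tubule cells, 1000/well, treated 16 hr at 37 °C, then Caspase-Glo 3/7 luminescence after 1 hr. Normalized to DMSO and 10 uM staurosporine; AC50 from Hill fit.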
# [10] = MultiTox-Fluor Cytotoxicity Assay - LYMP1-002 - Live Cells (AID 955); conditions: LYMP1-002 lymphoblastoid live-cell protease fluorescence viability; series mostly up to 46.1 µM; further: potency means the concentration at half of the fitted maximal effect; on viability change, negative = cytotoxic: on the % scale 0 is the no-effect control and ±100 the full control effect
# Outline: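 Read-out is live-cell protease activity (cell-permeant GF-AFC substrate, fluorescence Ex/Em=405/510), where a decrease indicates acute toxicity. Human lymphoblastoid cells were treated 16 hours at 37 C in a concentration series, and AC50 values came from standard Hill modelling.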
# [11] = MultiTox-Fluor Cytotoxicity Assay - LYMP1-003 - Live Cells (AID 962); conditions: LYMP1-003 lymphoblastoid cells, MultiTox-Fluor live-cell protease fluorescence; series mostly up to 92.2 µM; further: potency means the concentration at half of the fitted maximal effect
# Outline: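 qHTS, 1536-well; 2500 cells/well LYMP1-003; 5 hr 37 C settle; cpd 16 hr 37 C; MultiTox-Fluor reagent 60 min RT; live-cell protease fluor. 405/510; Hill-fit AC50; tetraoctylammonium bromide pos. ctrl.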
# [12] = Cell Viability - LYMP2-008 (AID 980); conditions: LYMP2-008 lymphoblastoid cell viability, qHTS; series mostly up to 92.2 µM; further: nearly all actives have a fitted effect of over 60% in size; further: potency means the concentration at half of the fitted maximal effect;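 on activity change, negative = cytotoxicity: cells exposed to compound for 24 h at 37 °C; on the % scale 0 is the no-effect control and ±100 the full control effect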
# Outline: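 qHTS, human lymphoblastoid line, 2500 cells/well; 5 hr preincubation, 24 hr compound, 37 C. CellTiter-Glo ATP luminescence. AC50 via Hill equation. Tetraoctylammonium bromide positive control.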
# [13] = molecular target: Tumor necrosis factor (Homo sapiens) (UniProt P01375); assay: qHTS assay to identify small molecules that stimulate Tumor Necrosis Factor-alpha (TNF-alpha) secretion (AID 651757; active means well fitted curve in the direction sought with a large enough effect in the signal ratio; the % refers to the signal ratio; further: 0% is about no effect); conditions: Human cells, HTRF 665/615 ratio; series mostly up to 92.2 µM
# Sequence of Tumor necrosis factor (Homo sapiens) (P01375 whole entry, looked up): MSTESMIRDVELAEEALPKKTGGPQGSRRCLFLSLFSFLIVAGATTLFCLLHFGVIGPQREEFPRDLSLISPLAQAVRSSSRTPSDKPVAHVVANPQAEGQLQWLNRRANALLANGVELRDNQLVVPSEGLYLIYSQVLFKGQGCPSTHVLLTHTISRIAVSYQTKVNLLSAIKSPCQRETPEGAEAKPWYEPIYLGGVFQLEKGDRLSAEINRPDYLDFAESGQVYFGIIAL
# Outline: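 Read-out is HTRF, a TR-FRET sandwich of cryptate- and XL665-labeled anti-TNF-alpha antibodies detecting cytokine secreted by THP-1 cells. Cells had been incubated with test compounds at 37 C for 17 hrs beforehand.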
# [14] = qHTS assay for environmental chemicals that activate the Aryl hydrocarbon Receptor (AhR) signaling pathway (AID 651777); conditions: 1A2-DRE human hepatoma cells, luciferase, 24 h; activation: hits give high values; further: nearly all actives have a fitted effect of over 15% in size; further: potency means the concentration at half of the fitted maximal effect; on activation: % of control where 0% means no effect
# Outline: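 Induction of CYP1A2 transcription through AhR is detected by luciferase in 1A2-DRE hepatoma cells. Compounds or DMSO act for 24 hr at 37 C before a 30 min One-Glo step at room temperature.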
# [15] = molecular target: Peroxisome proliferator-activated receptor alpha (Homo sapiens) (UniProt Q07869); assay: qHTS assay for small molecule agonists of the peroxisome proliferator-activated receptor alpha (PPARalpha) signaling pathway (AID 651778); conditions: PathHunter PPARalpha complementation, chemiluminescence, 6 h; max response: hits give high values; further: % of control where 0% means no effect
# Sequence of Peroxisome proliferator-activated receptor alpha (Homo sapiens) (Q07869 whole entry, looked up): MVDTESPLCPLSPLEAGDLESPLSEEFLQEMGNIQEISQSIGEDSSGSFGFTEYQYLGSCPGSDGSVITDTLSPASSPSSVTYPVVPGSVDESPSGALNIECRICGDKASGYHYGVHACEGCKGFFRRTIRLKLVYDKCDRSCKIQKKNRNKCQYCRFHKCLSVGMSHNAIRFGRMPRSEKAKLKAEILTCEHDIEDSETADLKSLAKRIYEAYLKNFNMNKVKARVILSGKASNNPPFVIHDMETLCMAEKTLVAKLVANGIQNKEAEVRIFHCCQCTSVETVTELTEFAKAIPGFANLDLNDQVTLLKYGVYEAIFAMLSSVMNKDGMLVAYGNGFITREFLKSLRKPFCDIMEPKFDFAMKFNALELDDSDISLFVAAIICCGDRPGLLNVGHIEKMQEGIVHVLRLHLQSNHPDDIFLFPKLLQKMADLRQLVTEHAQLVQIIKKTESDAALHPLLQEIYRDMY
# Outline: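 Cells plated at 2,000/well and held overnight at 37 C, 5% CO2, then compound added by pin tool for 6 hr; after PathHunter detection reagent and 60 min at room temperature, chemiluminescence from enzyme complementation was read.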
# [16] = qHTS assay for small molecule agonists of the antioxidant response element (ARE) signaling pathway measured by Nrf2-dependant transcriptional activity - cell viability counter screen (AID 720653; active means well fitted curve in the direction sought with a large enough effect in the repeat runs; an effect the other way counts as inactive or inconclusive; further: potency means the concentration at half of the fitted maximal effect; on max response: on the % scale 0 is the no-effect control and ±100 the full control effect); conditions: ARE-bla HepG2 viability, CellTiter-Glo ATP luminescence, 16 h; max response: hits give low values
# Outline: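 ARE-bla HepG2 cells (2,000/well) rested 5 hrs at 37C/5% CO2, then exposed to compounds in DMSO for 16 hrs. Viability was read in the same wells as intracellular ATP by luminescence, 30 min at room temperature after reagent addition.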
# [17] = molecular target: Glucocorticoid receptor (Homo sapiens) (UniProt P04150); assay: GR-GFP Redistribution (AID 450;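 active means compounds whose dose series gives a full or clear partial fitted curve of increased nuclear translocation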; further: potency means the concentration at half of the fitted maximal effect); conditions: U2OS GR-GFP nuclear translocation, laser cytometry, 2 h
# Sequence of Glucocorticoid receptor (Homo sapiens) (P04150 whole entry, looked up): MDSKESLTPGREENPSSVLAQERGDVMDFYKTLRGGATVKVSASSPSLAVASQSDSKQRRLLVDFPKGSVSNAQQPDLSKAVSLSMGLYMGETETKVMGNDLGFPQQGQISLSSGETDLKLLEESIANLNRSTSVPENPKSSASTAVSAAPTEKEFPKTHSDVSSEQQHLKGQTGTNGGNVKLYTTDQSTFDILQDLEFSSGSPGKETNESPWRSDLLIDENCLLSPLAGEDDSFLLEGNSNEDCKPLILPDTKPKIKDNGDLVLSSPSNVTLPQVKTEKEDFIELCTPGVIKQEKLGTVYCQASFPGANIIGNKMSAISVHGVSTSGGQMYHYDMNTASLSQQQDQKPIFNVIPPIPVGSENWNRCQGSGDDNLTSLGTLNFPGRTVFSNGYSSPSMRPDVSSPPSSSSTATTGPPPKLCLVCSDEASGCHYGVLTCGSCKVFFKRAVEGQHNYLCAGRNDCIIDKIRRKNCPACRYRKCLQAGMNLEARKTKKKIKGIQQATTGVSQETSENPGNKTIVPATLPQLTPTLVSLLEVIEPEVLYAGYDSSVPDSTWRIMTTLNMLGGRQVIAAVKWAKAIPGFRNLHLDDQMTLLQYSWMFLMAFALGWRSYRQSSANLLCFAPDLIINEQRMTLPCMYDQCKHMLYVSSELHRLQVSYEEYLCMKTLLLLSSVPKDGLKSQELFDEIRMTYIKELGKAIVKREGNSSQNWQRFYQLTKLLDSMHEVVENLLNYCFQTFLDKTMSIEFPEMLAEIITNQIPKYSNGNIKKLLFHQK
# [18] = molecular target: Alpha-galactosidase (Coffea arabica) (UniProt Q42656); assay: Counterscreen for Glucocerebrosidase Inhibitors: qHTS Assay for Coffee Bean alpha-Galactosidase at pH 4.5 (AID 957); conditions: purified coffee bean alpha-galactosidase, fluorogenic substrate; series mostly up to 76.9 µM;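 further: plate controls were enzyme alone for no effect and no enzyme for full effect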
# Sequence of Alpha-galactosidase (Coffea arabica) (Q42656 whole entry, looked up): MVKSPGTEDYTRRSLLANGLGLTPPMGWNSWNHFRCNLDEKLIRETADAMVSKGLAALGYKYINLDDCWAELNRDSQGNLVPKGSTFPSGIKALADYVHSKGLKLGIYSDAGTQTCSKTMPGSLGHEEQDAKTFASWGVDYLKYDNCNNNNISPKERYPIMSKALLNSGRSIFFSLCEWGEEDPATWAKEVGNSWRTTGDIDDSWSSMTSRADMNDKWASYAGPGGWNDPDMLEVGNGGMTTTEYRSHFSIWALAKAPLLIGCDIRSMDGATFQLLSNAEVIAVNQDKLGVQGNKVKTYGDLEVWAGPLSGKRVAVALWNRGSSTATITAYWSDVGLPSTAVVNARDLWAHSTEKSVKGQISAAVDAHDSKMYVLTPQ
# Outline: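 Coffee bean alpha-galactosidase 2 nM, substrate 4-MU-alpha-Gal 80 uM, pH 4.5 citrate/Tween-20, 20 min RT. Cpd titration 0.7 nM–77 uM. Stop pH 10, fluorescence 365/440 nm; Hill-equation AC50.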
# [19] = molecular target: Alpha-galactosidase (Coffea arabica) (UniProt Q42656); assay: Counterscreen for Glucocerebrosidase Inhibitors: qHTS Assay for Coffee Bean alpha-Galactosidase at pH 5.9 (AID 998); conditions: coffee bean alpha-galactosidase enzyme assay; series mostly up to 76.9 µM;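 further: plate controls were uninhibited enzyme for no effect and no-enzyme basal signal for full effect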
# Outline: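 Green coffee bean enzyme (2 nM final) was incubated with compounds (0.7 nM–77 uM) and 4-methylumbelliferyl alpha-D-galactopyranoside (80 uM) in citrate buffer pH 5.9, 20 min at room temperature. High-pH stop; fluorescence 365/440 nm; AC50 from Hill fits.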
smiles,measurement,setting,value
C#CCO,Potency,[1],> 92 µM
same,Potency,[2],> 92 µM
same,Potency,[3],> 92 µM
same,"activity change, negative = cytotoxicity",[4],-2.19%
same,Potency,[5],inactive
same,Potency,[6],inactive
same,Potency,[7],inactive
same,outcome,[8],inactive
same,caspase-3 activation,[9],"-11.4% [at 91.7 µM, primary cells freshly taken from rat, solvent-only wells 0%, staurosporine 100%]"
same,Potency,[10],inactive
same,Potency,[11],inactive
same,Potency,[12],inactive
same,Potency,[13],inactive
same,activation,[14],1.07%
same,max response,[15],-1.68%
same,max response,[16],-2.39%
O=[N+]([O-])c1cc(C(F)(F)F)cc([N+](=O)[O-])c1Cl,Potency,[1],> 92 µM
same,Potency,[2],> 92 µM
same,Potency,[3],> 92 µM
same,Potency,[6],inactive
same,Potency,[7],inactive
same,caspase-3 activation,[9],"6.02% [at 91.7 µM, primary cells freshly taken from rat, solvent-only wells 0%, staurosporine 100%]"
same,Potency,[10],inactive
same,Potency,[11],inactive
same,Potency,[12],39.8 µM (active)
same,Potency,[13],inactive
same,activation,[14],0.493%
same,max response,[15],-4.28%
same,max response,[16],4.67%
Oc1cc2c(cc1O)[C@H]1c3ccccc3CN[C@@H]1CC2,Potency,[17],> 46 µM
same,outcome,[18],inactive
same,outcome,[19],inactive
COCC(C)OC(=O)c1c(N)n(Cc2ccco2)c2nc3ccccc3nc12 (configuration not stated),Potency,[17],> 20.6 µM
Cc1c(N=Cc2c(O)n(CCc3ccc(F)cc3)c(=O)[nH]c2=O)c(=O)n(-c2ccccc2)n1C,Potency,[17],> 20.6 µM
CCCCCCCCn1sccc1=O,Potency,[1],> 92 µM
same,Potency,[2],35.3 µM (active)
same,Potency,[3],10.7 µM (active)
same,"activity change, negative = cytotoxicity",[4],-113% (active)
same,Potency,[5],3.98 µM (active)
same,Potency,[6],12.6 µM (active)
same,Potency,[7],12.6 µM (active)
same,outcome,[8],inactive
same,caspase-3 activation,[9],-21.1%
same,Potency,[10],7.94 µM (active)
same,Potency,[11],15.8 µM (active)
same,Potency,[12],7.94 µM (active)
same,Potency,[13],inactive
same,activation,[14],1.42% and -3.52%
same,max response,[15],-5.93% and -2.13%
same,Potency,[16],50.1 µM (active)
Cn1c(O)c(C(=O)c2ccccc2Cl)c(=O)n(C)c1=O,Potency,[17],> 20.6 µM
CCN(CC)CCN=C(C)c1c(O)n(-c2ccccc2OC)c(=O)[nH]c1=O,Potency,[17],> 20.6 µM
c1ccc2cc3c(cc2c1)-c1cccc2cccc-3c12,Potency,[1],> 92 µM
same,Potency,[2],> 92 µM
same,Potency,[3],> 92 µM
same,"activity change, negative = cytotoxicity",[4],-2.25%
same,Potency,[5],inactive
same,Potency,[6],inactive
same,Potency,[7],inactive
same,outcome,[8],inactive
same,caspase-3 activation,[9],-4.56%
same,Potency,[10],inactive
same,Potency,[11],inactive
same,Potency,[12],inactive
same,Potency,[13],inactive
same,Potency,[14],2.82 µM (active) and 2.51 µM (active)
same,max response,[15],13.7% and 0.159%
same,max response,[16],-11.7% and -17%
N#CSCSC#N,Potency,[1],14.4 µM (active)
same,Potency,[2],34.5 µM (active)
same,Potency,[3],41.4 µM (active)
same,Potency,[4],25.1 µM (active)
same,Potency,[5],1 µM (active)
same,Potency,[6],5.01 µM (active)
same,Potency,[7],12.6 µM (active)
same,outcome,[8],inactive
same,caspase-3 activation,[9],-11.6%
same,Potency,[10],15.8 µM (active)
same,Potency,[11],39.8 µM (active)
same,Potency,[12],7.94 µM (active)
same,Potency,[13],inactive
same,activation,[14],3.48% and -14.5%
same,max response,[15],-10% and -5.06%
same,Potency,[16],44.7 µM (active) and 39.8 µM (active)
FC(F)(F)c1ccc(Cl)cc1,Potency,[1],> 92 µM
same,Potency,[2],> 92 µM
same,Potency,[3],> 92 µM
same,"activity change, negative = cytotoxicity",[4],6.85%
same,Potency,[5],inactive
same,Potency,[6],inactive
same,Potency,[7],inactive
same,outcome,[8],inactive
same,caspase-3 activation,[9],"5.86% [at 91.7 µM, primary cells freshly taken from rat, solvent-only wells 0%, staurosporine 100%]"
same,Potency,[10],inactive
same,Potency,[11],inactive
same,Potency,[12],inactive
same,Potency,[13],inactive
same,activation,[14],0.0226% and 0.781%
same,max response,[15],1.19% and -0.788%
same,max response,[16],7.1% and -8.38%
CN1CCC(OC(=O)C2c3ccccc3Oc3ccccc32)CC1,Potency,[17],> 20.6 µM
O=C(Nc1ccncc1)c1c(O)c2ccccc2n(Cc2ccccc2)c1=O,Potency,[17],> 20.6 µM
